Bioassay records as filed in PubChem.
Rows were chosen to be rich in hits. Some 9.3% of all compounds tested hit in one or more screens of this group.
HCV inhibitor – qHTS Assay for Inhibitors of Hepatitis C Virus (HCV); Huh7.5.1 HCVcc-Cre infection, luciferase reporter, 44 h; actives 3.4% (n = 340,000); AID 651820, 2012; Potency, µM (series often up to 41.8 µM), inactives show at the top dose activity change, negative = inhibition, most hits filed as inhibitors; further: potency means the concentration at half of the fitted maximal effect
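Cells seeded at 1,000/well and cultured 4 h, then compounds added followed by HCVcc-Cre virus (~0.5 moi). After 44 h further culture, luciferase substrate was added, plates held 15 min at room temperature, and luminescence read for 15 sec.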
FMDV antiviral – High Throughput Screening for Foot and Mouth Disease Virus Antivirals; Potency, µM (series often up to 57.9 µM), for the others: at the top dose activity change, negative = inhibition, usual class: inhibitors; actives 1.2% (n = 410,000); FMDV antiviral cell-based qHTS; calls by dose curve; tested in HEK293T cells; further: read-out not given here; potency means the concentration at half of the fitted maximal effect; nearly all actives have a fitted effect of over 45% in size
Sm TGR block – qHTS Assay for the Inhibitors of Schistosoma Mansoni Peroxiredoxins | purified TGR, DTNB reduction, TNB absorbance 405 nm | Potency, µM (series often up to 114 µM), without a hit: top-dose activity change, negative = inhibition, usual class: inhibitors | Schistosoma mansoni thioredoxin glutathione reductase (TGR), Q962Y6 | actives 3% (n = 360,000); further: potency means the concentration at half of the fitted maximal effect; nearly all actives have a fitted effect of over 60% in size
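Kinetic colorimetric format: TGR-catalysed, NADPH-driven DTNB reduction monitored via TNB absorbance. Enzyme dispensed at 20 nM; compound exposure 15 min at room temperature before reaction start.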
HCMV antiviral – qHTS Assay for inhibitors of the human cytomegalovirus (HCMV). HFF cells, HCMV-luciferase reporter, 72 h; hits give low values. activity change, negative = inhibition, % at 57.5 µM. actives 4.5% (n = 410,000); in the data active means activity change below about -60%; inconclusive means no clear call, values can overlap the other calls; inactive means above about -39%
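Steps: HFFs plated, 16 h 37C; compounds added; HCMV-luciferase added to MOI 1 PFU/cell; 72 h 37C; OneGlo reagent, 5 min room temperature; luminescence read, normalized to controls.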
VACV mCherry inh – qHTS for Stage-Specific Inhibitors of Vaccinia Orthopoxvirus: mCherry Reporter Primary qHTS. Vaccinia virus mCherry reporter infection, fluorescence. Potency, µM (series often up to 36.5 µM), inactives show at the top dose activity change, negative = inhibition, hits mostly inhibitors. actives 0.63% (n = 310,000). AID 720579, 2013; calls by dose curve; tested in A549 cells; further: potency means the concentration at half of the fitted maximal effect; nearly all actives have a fitted effect of over 35% in size
Vaccinia Venus – qHTS for Stage-Specific Inhibitors of Vaccinia Orthopoxvirus: Venus Reporter Primary qHTS | AID 720580, 2013 | Vaccinia virus Venus reporter expression, fluorescence | Potency, µM (series often up to 36.5 µM), inactives show top-dose activity change, negative = inhibition, actives largely listed as inhibitors | actives 0.46% (n = 330,000); calls by dose curve; tested in A549 cells; further: potency means the concentration at half of the fitted maximal effect; nearly all actives have a fitted effect of over 30% in size
* = called active by the depositor; i = inactive; ? = inconclusive; / = no result shown; [ ] = another dose, or the depositor's remark. Unless noted, the call rests on the fitted dose curve; in most records, active means well fitted curve in the direction sought with a large enough effect; inconclusive means small, poorly fitted or top-dose-only effect, or another doubt; inactive means no such curve, though single readings can be large; an effect the other way counts as inactive or inconclusive. On the % scale 0 is the no-effect control and ±100 the full control effect.

SMILES	HCV inhibitor	FMDV antiviral	Sm TGR block	HCMV antiviral	VACV mCherry inh	Vaccinia Venus
Cc1ccc(NC(=O)c2ccc(S(=O)(=O)Nc3c(C)n(C)n(-c4ccccc4)c3=O)cc2)nc1	-1.0%	-11.9%	-6.3%	-16.1	-13.2%	-12.7%
CC(=O)NC(CCS(C)(=O)=O)C(=O)Nc1ccc(Cl)c(Cl)c1 (stereo unspecified)	6.8%	-26.4%	5.2%	86.8	2.2%	1.7%
O=C(COc1ccccc1F)Nc1ccc(S(=O)(=O)N2CCCC2)cc1	-29.9%	-7.5%	-0.9%	2.1	/	/
Cc1oc(-c2cccs2)nc1CS(=O)CC(=O)NCc1ccc2c(c1)OCO2 (stereo unspecified)	?	45.9%	39.8µM*	-29.4	i	-1.1%
Cc1cc([N+](=O)[O-])cc2c1NC(=O)C2(O)N1CCCCCC1 (stereo unspecified)	1.3%	-11.4%	-15.9%	-7.5	-14.6%	-10.3%
CCOC(=O)c1ccc(NC(=O)c2ccc3c(c2)C(=O)N(CC2CCCO2)C3=O)cc1 (stereo unspecified)	1.4%	28.2µM*	4.2%	-16.4	-3.2%	-4.2%
COc1ccc(NC(=O)c2cc(S(=O)(=O)N3CCCCC3)ccc2OC)cc1	-11.8%	15.3%	-12.7%	-72.8*	/	/
CCOC(=O)c1c(NC(=O)COC(=O)Cn2cnc3ccccc32)sc2c1CCC(C)C2 (stereo unspecified)	?	-1.8%	-5.3%	20.6	?	?
Cc1ncc(CN2CCCC(C(=O)Nc3ccc(-c4ccco4)cc3)C2)cn1 (stereo unspecified)	-19.0%	-12.6%	44.7µM*	-31.3	/	/
COc1cccc(NC(=O)CSc2nc3ccccc3c(=O)n2C)c1	22.4µM*	0.0%	5.2%	?	/	/
CCCS(=O)(=O)NC(=O)C1(C)CCN(C(=O)c2ccccc2C(F)(F)F)C1 (stereo unspecified)	/	-12.1%	/	/	4.2%	-5.5%
O=C(CCS(=O)(=O)c1ccccc1)N(Cc1cccnc1)c1nc2ccc(F)cc2s1	/	3.0%	0.891µM*	53.2	i	-9.4%
Cc1cccc(OCCC(=O)Nc2ccc(C)c(S(=O)(=O)N3CCOCC3)c2)c1	12.6µM*	?	/	4.9	/	/
CC(C)(C)NC(=O)C1CCN(c2ccc(S(=O)(=O)N3CCOCC3)cc2Cl)CC1	-10.9%	-16.1%	-2.0%	-30.7	i	-11.8%
COc1cc(CNCc2ccccn2)ccc1OCc1ccc(Cl)cc1	-4.5%	-12.1%	8.2%	-37.9	-30.0%	-21.1%
O=[N+]([O-])c1ccc(N=Cc2ccc(Br)c([N+](=O)[O-])c2)cc1	?	-18.2%	31.6µM*	?	i	-4.3%
Cc1ccc(CS(=O)(=O)Cc2ccc(C(=O)NCc3ccccn3)o2)cc1	7.3%	/	39.8µM*	-0.8	?	0.5%
Cc1cccnc1-c1cccc2c1OC(CNC(=O)Cn1cncn1)C2 (stereo unspecified)	/	0.2%	/	/	-12.0%	-5.9%
Cc1ccc(-c2nnc(SCC(=O)N/N=C/c3ccc(C)s3)n2-c2ccc(C)cc2)cc1	?	-6.2%	2.1%	-63.2*	-19.0%	-11.8%
O=C1NC(=O)N(Cc2ccc(F)cc2)C(=O)/C1=C/c1cccs1	2.5%	31.6µM*	?	12.0	i	-1.7%
COc1ccc(OC)c(/C=N/NC(=O)c2cc3c(OC)cc(OC)cc3[nH]2)c1	25.1µM*	?	2.7%	34.8	?	?
CCN1C[C@@H]2[C@@H]3C(=O)N(Cc4ccccc4)C(=O)[C@@H]3[C@](CC)(C(=O)OC)N2C1=NC1CCCCC1	3.4%	-17.8%	/	-14.6	i	-2.9%
COc1cc(COCC(O)CN2CCN(CCN3C(=O)c4cccc5cccc(c45)C3=O)CC2)cc(OC)c1OC (stereo unspecified)	3.55µM*	?	0.0%	-75.5*	-22.6%	?
COc1cccc(CNC(=O)c2nnc(Cc3ccc(Cl)cc3)o2)c1	/	6.3%	2.5%	-1.0	-15.8%	-16.3%
